# Source: the supplement of paper PMC6411743
# ± gives the standard deviation of the averaged measurements. About 6,500 targets were measured; listed, in parts, are those with the largest changes and a random draw of the rest.
# Columns and labels:
# Assay in all cases: NP40-soluble protein abundance relative to vehicle (solubility fold change) (ratio); higher = more soluble protein in presence of ATP
# [1] = biological target: T1, A6NG45|Q13162 (UniProt Q13162)
# T1 sequence (whole entry): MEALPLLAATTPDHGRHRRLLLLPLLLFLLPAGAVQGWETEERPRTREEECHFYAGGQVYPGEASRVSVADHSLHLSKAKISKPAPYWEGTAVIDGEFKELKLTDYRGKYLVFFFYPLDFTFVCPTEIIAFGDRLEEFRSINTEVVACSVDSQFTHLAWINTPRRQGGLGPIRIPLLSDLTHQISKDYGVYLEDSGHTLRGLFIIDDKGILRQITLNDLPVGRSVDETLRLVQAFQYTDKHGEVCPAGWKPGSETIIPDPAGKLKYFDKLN
# Outline: (§1)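 Each value is a fold change relative to the detergent-processed vehicle, calculated per replicate from vsn-normalised intensities. Jurkat crude lysate received eight concentrations (0.1 to 10 mM) for 10 min at room temperature and 3 min at 37 °C, then was solubilised in 0.8% NP40 with benzonase (60 min, 4 °C). The ultracentrifuged supernatant was TMT-labelled and run by LC-MS/MS in three independent experiments.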
# [2] = biological target: T2, E7ET89|Q86UW9|Q86UW9-2 (UniProt Q86UW9)
# T2 sequence (whole entry): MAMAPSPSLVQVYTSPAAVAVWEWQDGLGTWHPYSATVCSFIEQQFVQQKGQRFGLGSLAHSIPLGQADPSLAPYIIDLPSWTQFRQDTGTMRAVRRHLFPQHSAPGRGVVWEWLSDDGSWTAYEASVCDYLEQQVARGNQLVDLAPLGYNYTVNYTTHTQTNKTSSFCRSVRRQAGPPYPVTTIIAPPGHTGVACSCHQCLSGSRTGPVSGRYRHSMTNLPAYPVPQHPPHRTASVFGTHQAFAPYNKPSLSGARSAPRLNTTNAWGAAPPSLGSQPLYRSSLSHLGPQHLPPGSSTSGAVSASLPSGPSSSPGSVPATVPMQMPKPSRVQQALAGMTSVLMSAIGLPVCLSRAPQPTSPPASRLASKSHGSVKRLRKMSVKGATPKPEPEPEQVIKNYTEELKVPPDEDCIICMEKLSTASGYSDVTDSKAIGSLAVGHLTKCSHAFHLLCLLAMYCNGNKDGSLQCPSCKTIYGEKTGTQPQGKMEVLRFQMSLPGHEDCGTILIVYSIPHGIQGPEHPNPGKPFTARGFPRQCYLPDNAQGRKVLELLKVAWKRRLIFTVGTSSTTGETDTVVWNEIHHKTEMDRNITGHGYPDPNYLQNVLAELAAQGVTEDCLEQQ
# Outline: as §1
# [3] = biological target: T3, F5GY05|A0A0D9SEJ5|Q96EK7 (UniProt Q96EK7)
# T3 sequence (whole entry): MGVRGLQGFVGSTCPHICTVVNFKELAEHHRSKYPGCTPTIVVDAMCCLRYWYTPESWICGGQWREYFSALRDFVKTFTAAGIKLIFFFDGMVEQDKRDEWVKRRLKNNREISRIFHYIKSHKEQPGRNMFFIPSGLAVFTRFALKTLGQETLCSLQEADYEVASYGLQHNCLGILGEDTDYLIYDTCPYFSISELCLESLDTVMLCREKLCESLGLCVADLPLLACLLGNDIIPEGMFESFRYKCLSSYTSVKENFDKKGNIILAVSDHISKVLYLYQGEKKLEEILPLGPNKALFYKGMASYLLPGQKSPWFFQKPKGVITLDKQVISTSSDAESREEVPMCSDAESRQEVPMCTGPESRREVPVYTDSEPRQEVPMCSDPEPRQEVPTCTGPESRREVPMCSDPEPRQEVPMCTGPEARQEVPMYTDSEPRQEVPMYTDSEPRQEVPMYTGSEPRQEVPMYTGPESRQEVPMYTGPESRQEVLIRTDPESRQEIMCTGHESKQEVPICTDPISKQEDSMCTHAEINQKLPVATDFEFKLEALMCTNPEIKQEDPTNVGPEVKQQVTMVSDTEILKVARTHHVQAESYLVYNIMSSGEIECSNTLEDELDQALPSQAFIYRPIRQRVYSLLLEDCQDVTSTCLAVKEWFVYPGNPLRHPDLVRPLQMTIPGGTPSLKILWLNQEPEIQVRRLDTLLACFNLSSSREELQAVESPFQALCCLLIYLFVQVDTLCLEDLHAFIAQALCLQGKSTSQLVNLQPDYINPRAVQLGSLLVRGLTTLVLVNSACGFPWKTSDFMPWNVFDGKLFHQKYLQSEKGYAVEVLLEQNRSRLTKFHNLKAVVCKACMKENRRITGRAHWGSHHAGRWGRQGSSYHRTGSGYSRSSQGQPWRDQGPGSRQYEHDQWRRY
# Outline: as §1
# [4] = biological target: T4, F5H514|O95267|O95267-2 (UniProt O95267)
# T4 sequence (whole entry): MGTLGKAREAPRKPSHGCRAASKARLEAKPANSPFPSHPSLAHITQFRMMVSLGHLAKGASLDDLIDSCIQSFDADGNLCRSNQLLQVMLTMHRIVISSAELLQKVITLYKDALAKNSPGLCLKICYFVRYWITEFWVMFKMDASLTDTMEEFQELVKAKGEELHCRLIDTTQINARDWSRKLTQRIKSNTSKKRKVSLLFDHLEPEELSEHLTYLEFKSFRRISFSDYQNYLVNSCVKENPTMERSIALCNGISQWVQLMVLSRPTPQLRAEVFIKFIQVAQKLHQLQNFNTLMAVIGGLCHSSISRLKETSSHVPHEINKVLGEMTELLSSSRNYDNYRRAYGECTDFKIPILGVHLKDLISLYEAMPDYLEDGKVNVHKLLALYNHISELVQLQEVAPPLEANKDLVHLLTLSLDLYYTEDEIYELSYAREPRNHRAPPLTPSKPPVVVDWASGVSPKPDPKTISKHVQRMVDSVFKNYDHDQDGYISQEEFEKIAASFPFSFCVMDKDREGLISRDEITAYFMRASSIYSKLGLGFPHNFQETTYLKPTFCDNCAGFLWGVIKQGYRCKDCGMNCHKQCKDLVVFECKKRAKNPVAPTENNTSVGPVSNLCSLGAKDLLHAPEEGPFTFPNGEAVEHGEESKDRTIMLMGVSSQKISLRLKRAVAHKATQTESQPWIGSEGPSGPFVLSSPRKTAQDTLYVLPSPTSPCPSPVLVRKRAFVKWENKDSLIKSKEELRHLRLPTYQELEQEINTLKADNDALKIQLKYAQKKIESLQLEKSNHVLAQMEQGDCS
# Outline: as §1
# [5] = biological target: T5, I3L0H8|Q9NUU7|Q9NUU7-2 (UniProt Q9NUU7)
# T5 sequence (whole entry): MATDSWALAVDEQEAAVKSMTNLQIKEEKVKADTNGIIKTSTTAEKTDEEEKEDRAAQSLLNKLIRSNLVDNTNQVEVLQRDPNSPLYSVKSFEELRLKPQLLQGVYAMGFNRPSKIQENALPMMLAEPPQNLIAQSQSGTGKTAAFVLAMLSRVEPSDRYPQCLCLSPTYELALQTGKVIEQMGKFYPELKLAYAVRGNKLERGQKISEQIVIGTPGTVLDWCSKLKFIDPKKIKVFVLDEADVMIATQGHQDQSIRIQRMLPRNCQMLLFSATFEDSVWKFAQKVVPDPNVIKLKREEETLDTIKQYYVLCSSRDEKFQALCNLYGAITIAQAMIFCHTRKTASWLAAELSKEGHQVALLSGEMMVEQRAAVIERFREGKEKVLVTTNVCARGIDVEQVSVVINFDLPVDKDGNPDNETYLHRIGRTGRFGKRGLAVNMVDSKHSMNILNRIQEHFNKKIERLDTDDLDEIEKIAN
# Outline: as §1
# [6] = biological target: T6, J3KPS0|Q9NXW2 (UniProt Q9NXW2)
# T6 sequence (whole entry): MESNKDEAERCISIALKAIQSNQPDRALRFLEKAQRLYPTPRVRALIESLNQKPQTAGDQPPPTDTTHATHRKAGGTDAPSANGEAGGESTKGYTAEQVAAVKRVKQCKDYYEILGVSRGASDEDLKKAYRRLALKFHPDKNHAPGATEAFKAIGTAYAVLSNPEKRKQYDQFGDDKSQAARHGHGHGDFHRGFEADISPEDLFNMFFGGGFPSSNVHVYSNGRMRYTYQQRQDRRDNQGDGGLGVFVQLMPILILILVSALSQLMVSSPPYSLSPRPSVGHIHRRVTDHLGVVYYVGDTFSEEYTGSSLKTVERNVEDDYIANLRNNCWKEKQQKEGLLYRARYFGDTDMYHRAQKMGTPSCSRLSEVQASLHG
# Outline: as §1
# [7] = biological target: T7, SNAP23 (UniProt O00161)
# T7 sequence (whole entry): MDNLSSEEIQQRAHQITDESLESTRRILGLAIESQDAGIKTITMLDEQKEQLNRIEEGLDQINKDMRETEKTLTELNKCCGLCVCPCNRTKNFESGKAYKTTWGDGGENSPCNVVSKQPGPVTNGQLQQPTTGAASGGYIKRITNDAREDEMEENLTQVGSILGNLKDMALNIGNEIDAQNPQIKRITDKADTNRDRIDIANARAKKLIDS
# Outline: as §1
# [8] = biological target: T8, UniProt O14966|O14966-2
# T8 sequence (whole entry): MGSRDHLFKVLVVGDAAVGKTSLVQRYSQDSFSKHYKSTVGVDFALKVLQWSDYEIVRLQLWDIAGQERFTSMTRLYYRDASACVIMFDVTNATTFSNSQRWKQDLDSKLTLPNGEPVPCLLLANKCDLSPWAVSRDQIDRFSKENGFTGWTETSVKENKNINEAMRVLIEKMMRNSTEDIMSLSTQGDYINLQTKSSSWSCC
# Outline: as §1
smiles,measurement,setting,value
Nc1ncnc2c1ncn2[C@@H]1O[C@H](COP(=O)(O)OP(=O)(O)OP(=O)(O)O)[C@@H](O)[C@H]1O [adenosine triphosphate],NP40-soluble protein abundance,[1]; concentration: 1mM,1.07 ± 0.057
same,NP40-soluble protein abundance,[1]; concentration: 2mM,1.01 ± 0.042
same,NP40-soluble protein abundance,[1]; concentration: 4mM,0.975 ± 0.041
same,NP40-soluble protein abundance,[1]; concentration: 6mM,0.953 ± 0.07
same,NP40-soluble protein abundance,[1]; concentration: 8mM,1.03 ± 0.034
same,NP40-soluble protein abundance,[1]; concentration: 10mM,0.992 ± 0.033
same,NP40-soluble protein abundance,[2]; concentration: 1mM,0.936 ± 0.2
same,NP40-soluble protein abundance,[2]; concentration: 2mM,1.09 ± 0.15
same,NP40-soluble protein abundance,[2]; concentration: 4mM,1.05 ± 0.11
same,NP40-soluble protein abundance,[2]; concentration: 6mM,1.04 ± 0.039
same,NP40-soluble protein abundance,[2]; concentration: 8mM,1.03 ± 0.086
same,NP40-soluble protein abundance,[2]; concentration: 10mM,1.04 ± 0.035
same,NP40-soluble protein abundance,[3]; concentration: 1mM,1.03 ± 0.013
same,NP40-soluble protein abundance,[3]; concentration: 2mM,1.0493 ± 0.001
same,NP40-soluble protein abundance,[3]; concentration: 4mM,1.07 ± 0.017
same,NP40-soluble protein abundance,[3]; concentration: 6mM,1.06 ± 0.06
same,NP40-soluble protein abundance,[3]; concentration: 8mM,1.07 ± 0.02
same,NP40-soluble protein abundance,[3]; concentration: 10mM,1.08 ± 0.052
same,NP40-soluble protein abundance,[4]; concentration: 1mM,1.04 ± 0.12
same,NP40-soluble protein abundance,[4]; concentration: 2mM,1.09 ± 0.046
same,NP40-soluble protein abundance,[4]; concentration: 4mM,1.19 ± 0.15
same,NP40-soluble protein abundance,[4]; concentration: 6mM,1.21 ± 0.13
same,NP40-soluble protein abundance,[4]; concentration: 8mM,1.14 ± 0.065
same,NP40-soluble protein abundance,[4]; concentration: 10mM,1.24 ± 0.15
same,NP40-soluble protein abundance,[5]; concentration: 1mM,1.03 ± 0.02
same,NP40-soluble protein abundance,[5]; concentration: 2mM,1.03 ± 0.028
same,NP40-soluble protein abundance,[5]; concentration: 4mM,1 ± 0.03
same,NP40-soluble protein abundance,[5]; concentration: 6mM,1.02 ± 0.058
same,NP40-soluble protein abundance,[5]; concentration: 8mM,1.02 ± 0.012
same,NP40-soluble protein abundance,[5]; concentration: 10mM,1.02 ± 0.013
same,NP40-soluble protein abundance,[6]; concentration: 1mM,0.902 ± 0.035
same,NP40-soluble protein abundance,[6]; concentration: 2mM,0.898 ± 0.056
same,NP40-soluble protein abundance,[6]; concentration: 4mM,0.867 ± 0.058
same,NP40-soluble protein abundance,[6]; concentration: 6mM,0.846 ± 0.12
same,NP40-soluble protein abundance,[6]; concentration: 8mM,0.845 ± 0.11
same,NP40-soluble protein abundance,[6]; concentration: 10mM,0.833 ± 0.1
same,NP40-soluble protein abundance,[7]; concentration: 1mM,0.944 ± 0.077
same,NP40-soluble protein abundance,[7]; concentration: 2mM,0.947 ± 0.024
same,NP40-soluble protein abundance,[7]; concentration: 4mM,0.943 ± 0.021
same,NP40-soluble protein abundance,[7]; concentration: 6mM,1 ± 0.061
same,NP40-soluble protein abundance,[7]; concentration: 8mM,0.921 ± 0.02
same,NP40-soluble protein abundance,[7]; concentration: 10mM,0.883 ± 0.03
same,NP40-soluble protein abundance,[8]; concentration: 1mM,0.995 ± 0.072
same,NP40-soluble protein abundance,[8]; concentration: 2mM,1.01 ± 0.075
same,NP40-soluble protein abundance,[8]; concentration: 4mM,0.958 ± 0.099
same,NP40-soluble protein abundance,[8]; concentration: 6mM,1.03 ± 0.09
same,NP40-soluble protein abundance,[8]; concentration: 8mM,0.99 ± 0.1
same,NP40-soluble protein abundance,[8]; concentration: 10mM,1.01 ± 0.04
